# Laboratory results as given in PubChem BioAssay (Tox21).
# Several values for one entry are separate records, joined by “and”; a condition that tells them apart may be missing. Equal values may be shown once. Results filed as inconclusive are left out. A call without a number means that no potency is given here. More than one record can exist for a structure, and the calls need not agree. Activity calls are given as the source filed them. Calls follow the shape of the dose curve; as a rule, active = well fitted activation curve with a large enough effect in the repeat runs; inconclusive = weak or mixed curves; inactive = flat fitted curve, though single readings scatter.
# Assay: A CellTox Green Cytotoxicity Assay to monitor cytotoxicity in HEK293 cells - 32 hour (AID 1224881); also: nearly all actives have a fitted effect of over 40% in size
# Details: CellTox Green fluorescence; series mostly up to 76.8 µM; cytotoxicity increase: at the top concentration
# Text: National Center for Advancing Translational Sciences [NCATS]
# NIH Chemical Genomics Center [NCGC]
# U.S. Environmental Protection Agency [EPA]
# National Institutes of Environmental Health Sciences [NIEHS]
# National Toxicology Program [NTP]
# Cell-based models are critical for drug discovery. Determining the natural cytotoxic effects resulting from test compounds is an essential research activity. A CellTox Green Cytotoxicity Assay to monitor cytotoxicity in real time of continues cell culture during 40 hours of the compound treatment was used to screen Tox21 10K library compounds in Hek293 cells. CellTox Green Cytotoxicity Assay is a nonlytic, homogeneous, biofluorescent method to measure cytotoxicity in cell culture after experimental manipulation. The assay system uses a proprietary asymmetric cyanine dye that is excluded from viable cells but preferentially stains the dead cell's DNA. […] Viable cells produce no appreciable increases in fluorescence. Therefore, the fluorescence signal produced by the binding interaction with dead cell DNA is proportional to cytotoxicity.
# The mixture of Hek293 cell suspension and reagents were dispensed at 600cells/6 ul/well in 1536-well tissue culture treated black solid bottom plates using a Multidrop dispenser. After the assay plates were incubated at a 37 C/5% CO2 incubator for 5 hours, 23 nL of compounds dissolved in DMSO, positive and negative controls was transferred to the assay plate by a pintool work station. The plates were incubated at 37 C for 40 hours. The fluorescence intensity were measured at 0h, 8h, 16h, 24h, 32h and 40h time points using ViewLux plate reader during compound treatment.
# Potency is read from the fitted curve at half-maximal effect.
SMILES,Potency,cytotoxicity increase
CC(C)c1c(C(=O)Nc2ccccc2)c(-c2ccccc2)c(-c2ccc(F)cc2)n1CC[C@@H](O)C[C@@H](O)CC(=O)O,inactive,
O=C1O[C@H]([C@@H](O)CO)C(O)=C1O,inactive,
CC(O)(P(=O)(O)O)P(=O)(O)O,inactive,
CS(=O)(=O)OCCCCOS(C)(=O)=O,inactive,
NC(CO)(CO)CO,inactive,
Nc1ccc(O)c([N+](=O)[O-])c1,,31.2% (inactive)
CC1(C)O[C@@H]2C[C@H]3[C@@H]4CCC5=CC(=O)C=C[C@]5(C)[C@@]4(F)[C@@H](O)C[C@]3(C)[C@]2(C(=O)CO)O1,inactive and 9.52 µM (active),
O=C(O)c1ccccc1,inactive,
NC(=O)n1c(O)c(C(=O)c2cccs2)c2cc(Cl)ccc21,,-4.16% [at 35.3 µM] (inactive)
CCCCC(CC)C(=O)O (stereo not given),inactive,
Cc1c(C(=O)O)c(O)cc2c1C(=O)c1c(O)c([C@@H]3O[C@H](CO)[C@@H](O)[C@H](O)[C@H]3O)c(O)c(O)c1C2=O,inactive,
COc1cccc(O)c1O,,6.27% (inactive)
Cn1c(=O)c2c(ncn2C)n(C)c1=O,inactive,
OC[C@H]1O[C@H](O[C@]2(CCl)O[C@H](CCl)[C@@H](O)[C@@H]2O)[C@H](O)[C@@H](O)[C@H]1Cl,inactive,
NC1CCCCC1,inactive,
CCCCNC(=O)NS(=O)(=O)c1ccc(C)cc1,inactive,
F[B-](F)(F)F,inactive,
O=c1[nH]cnc2c1ncn2[C@H]1CC[C@@H](CO)O1,inactive,
C/C=C/C=C/C(=O)O,inactive,
CCOC(N)=O,inactive,

SMILES,Potency,cytotoxicity increase
O=C1c2c(O)cccc2Cc2cccc(O)c21,inactive,
Nc1c2c(nc3ccccc13)CCCC2,inactive,
O=C(O)CC(O)C(=O)O (stereo not given),inactive,
CC/C(=C(\c1ccccc1)c1ccc(OCCN(C)C)cc1)c1ccccc1,35 µM (active) [middle of 5 runs],
CC12CCC(CC1)C(C)(C)O2,inactive,
CN1[C@@H]2CC(OC(=O)[C@H](CO)c3ccccc3)C[C@H]1[C@@H]1O[C@@H]12 (stereo not given in full),inactive,
CCCCC1(COC(=O)CCC(=O)O)C(=O)N(c2ccccc2)N(c2ccccc2)C1=O,inactive,
C=C(C)C(=O)OCC(C)O (stereo not given),inactive,
C=CCc1ccc(O)c(OC)c1,inactive,
CN(N=O)C(=O)N[C@@H]1[C@@H](O)[C@H](O)[C@@H](CO)O[C@@H]1O,inactive,
Cc1ncc([N+](=O)[O-])n1C,inactive,
CCN(CC)C(=O)c1cccc(C)c1,inactive,
Cc1cn([C@H]2C=C[C@@H](CO)O2)c(=O)[nH]c1=O,inactive,
O=c1[nH]cc(F)c(=O)[nH]1,50.8 µM (active) and inactive,
NS(=O)(=O)c1cc2c(cc1Cl)NCNS2(=O)=O,inactive,
C[C@](N)(Cc1ccc(O)c(O)c1)C(=O)O,inactive,
O=C1NC(=O)C(c2ccccc2)(c2ccccc2)N1,inactive and 19 µM (active),
O=C(Nc1ncc([N+](=O)[O-])s1)c1cccs1,,-4.37% [at 35.3 µM] (inactive)
Cc1ncc([N+](=O)[O-])n1CCO,inactive,
CN1CCc2cccc3c2[C@H]1Cc1ccc(O)c(O)c1-3,55.5 µM (active) and inactive,
